Measurements taken from PubChem BioAssay.
Activity calls are given as the source filed them. Unless noted, the rule behind the calls is not given here.

How the values were obtained:
[1] = anti-His antibody binders, primary screen, artefact control for SMM control protein annotation, biochemical, small-molecule microarray, 635 nm fluorescence (AID 1128); conditions: anti-His Alexa647 antibody binding, higher = more signal;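 note: score merges feature fluorescence with signal-to-noise for each printed compound spot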
[2] = tested on: Human papillomavirus type 1a E7 protein (residues 1-88); assay: HPV1a E7 small-molecule binders, primary screen, biochemical, small-molecule microarray, residues 1-88, 635 nm (AID 1129); conditions: small-molecule microarray binding, fluorescence 635 nm; higher = more signal
[3] = target: Focal adhesion kinase 1 (Homo sapiens) (UniProt Q05397); assay: small-molecule microarray binders of FAK, primary screen, biochemical, 635/667 nm fluorescence, BSA, DTT (AID 1130); conditions: PTK2 binding, 635 nm fluorescence, higher = more signal;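 note: composite of spot emission at 667 nm and signal to noise over triplicate slides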
[4] = tested on: Fibrinogen (Alexa647-labelled); assay: fibrinogen binders on compound microarrays, profiling panel, artefact control for SMM control-protein annotation, biochemical, small-molecule microarray, 635/667 nm fluorescence (AID 1131); conditions: fibrinogen-A647 binding fluorescence, higher = more signal;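 note: z-score merges 667 nm fluorescence with per-spot signal-to-noise over triplicate slides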
[5] = target: Follistatin (Homo sapiens) (UniProt P19883); assay: follistatin binders on small-molecule microarrays, primary screen, biochemical, small-molecule microarray, 635/667 nm fluorescence (AID 1132); conditions: FST binding, 635 nm fluorescence, higher = more signal
[6] = target: Fibroblast growth factor 2 (Homo sapiens) (UniProt P09038); assay: FGF2 binders on small-molecule microarrays, primary screen, biochemical, small-molecule microarray, 635/667 nm fluorescence (AID 1133); conditions: small-molecule microarray binding, FGF2, fluorescence 635/667; higher = more signal
[7] = mitochondrial membrane potential change in A549 cells, profiling panel, cell-based, JC-1 fluorescence, basal, 24 h, 100 nL (AID 1138); conditions: higher = more signal;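 note: A549 lung adenocarcinoma cells under basal conditions with no added stimulus; test concentration not given here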
Lefty1 = Lefty1 binders on small-molecule microarrays, primary screen, biochemical, small-molecule microarray, 635/667 nm fluorescence (AID 1139); conditions: small-molecule microarray binding, fluorescence 635/667; higher = more signal
[8] = tested on: wheat germ agglutinin (Triticum aestivum), Alexa647-labelled; assay: wheat germ agglutinin binders on compound microarrays, profiling panel, artefact control for SMM control-protein annotation, biochemical, small-molecule microarray, 635/667 nm fluorescence (AID 1140); conditions: WGA-A647 binding, 635 nm fluorescence, higher = more signal;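 note: score merges 667 nm feature emission with signal to noise over triplicate slides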
[9] = target: Luciferin 4-monooxygenase (Photinus pyralis) (UniProt P08659); assay: firefly luciferase enzyme inhibitors, primary screen, biochemical, luminescence, purified enzyme, 2006 set (AID 1141); conditions: SteadyGlo luminescence, 30 min, higher = more signal, called active from +8 up or from −8 down;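 note: cell-free assay with purified firefly luciferase at 100 ng per well in PBS; test concentration not given here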
[10] = tested on: Wnt5a (protein binding on small-molecule microarray); assay: Wnt5a binders on small-molecule microarray, primary screen, biophysical, 635/667 nm fluorescence (AID 1142); conditions: 635 nm fluorescence, higher = more signal;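 note: fluorescence read at 667 nm with signal to noise per printed feature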
[11] = cell viability in Huh7 cells, primary screen, cytotoxicity control for HCV replication inhibitor project, CellTiter-Glo luminescence, basal, 48 h (AID 1143); conditions: Huh7 HCV replicon, higher = more signal, called active from +8 up or from −8 down;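 note: Huh7 hepatoma cells carrying a hepatitis C replication reporter with no stimulus; test concentration not given here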
[12] = P. aeruginosa biofilm formation inhibitors, primary screen, PAO1 strain, BacTiter-Glo luminescence, LB-PBS (AID 1144); conditions: 12 h, higher = more signal
[13] = CREB reporter modulators without forskolin, primary screen, cell-based, PC12, CRE-LacZ reporter, unstimulated (AID 1145); conditions: no forskolin, luminescence, 4.5 h, higher = more signal, called active from +8 up or from −8 down
[14] = CREB reporter modulators under forskolin, primary screen, cell-based, PC12, CRE-LacZ reporter, forskolin-stimulated (AID 1146); conditions: luminescence, 4.5 h, higher = more signal, called active from +8 up or from −8 down;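 note: PC12 cells with 6xCRE LacZ reporter stimulated by forskolin 10 µM; beta-galactosidase reporter signal reflecting CREB driven transcription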
[15] = target: Streptavidin (Streptomyces avidinii) (UniProt P22629); assay: streptavidin binders on small-molecule microarray, primary screen, artefact control for SMM compound annotation, biophysical, 635/667 nm fluorescence (AID 1147); conditions: streptavidin binding, higher = more signal;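 note: signal reflects streptavidin binding to arrayed compounds as a control protein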
[16] = small-molecule binders of probe aInhba, primary screen, biochemical, small-molecule microarray, 635/667 nm fluorescence (AID 1148); conditions: higher = more signal;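 note: score merges 667nm spot fluorescence with signal-to-noise for antibody binding to printed compounds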
Torsin-1A (Homo sapiens) [17] = target: Torsin-1A (Homo sapiens) (UniProt O14656); assay: torsin A binders from cell lysate, primary screen, small-molecule microarray, wild-type, 635/667 nm (AID 1149); conditions: COS7 hTOR1A-WT lysate, 635 nm fluorescence, higher = more signal
Torsin-1A (Homo sapiens) [18] = target: Torsin-1A (Homo sapiens) (UniProt O14656); assay: small-molecule binders of mutant TOR1A in lysate, primary screen, cell lysate, small-molecule microarray, COS7 lysate, 635/667 nm fluorescence (AID 1150); conditions: COS7 hTOR1A mutant lysate, 635 nm fluorescence, higher = more signal;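 note: score pools 667 nm emission and signal to noise measuring lysate protein binding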
[19] = tested on: Sonic hedgehog protein (Shh); assay: small-molecule binders of Shh protein, primary screen, biochemical, small-molecule microarray, 635/667 nm fluorescence (AID 1151); conditions: small-molecule microarray binding, 635 nm fluorescence; higher = more signal;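 note: Shh protein binding to compounds spotted on small-molecule microarray slides; score combines spot fluorescence intensity with signal-to-noise across triplicate slides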

Sequence of Luciferin 4-monooxygenase (Photinus pyralis) (P08659 whole entry, looked up): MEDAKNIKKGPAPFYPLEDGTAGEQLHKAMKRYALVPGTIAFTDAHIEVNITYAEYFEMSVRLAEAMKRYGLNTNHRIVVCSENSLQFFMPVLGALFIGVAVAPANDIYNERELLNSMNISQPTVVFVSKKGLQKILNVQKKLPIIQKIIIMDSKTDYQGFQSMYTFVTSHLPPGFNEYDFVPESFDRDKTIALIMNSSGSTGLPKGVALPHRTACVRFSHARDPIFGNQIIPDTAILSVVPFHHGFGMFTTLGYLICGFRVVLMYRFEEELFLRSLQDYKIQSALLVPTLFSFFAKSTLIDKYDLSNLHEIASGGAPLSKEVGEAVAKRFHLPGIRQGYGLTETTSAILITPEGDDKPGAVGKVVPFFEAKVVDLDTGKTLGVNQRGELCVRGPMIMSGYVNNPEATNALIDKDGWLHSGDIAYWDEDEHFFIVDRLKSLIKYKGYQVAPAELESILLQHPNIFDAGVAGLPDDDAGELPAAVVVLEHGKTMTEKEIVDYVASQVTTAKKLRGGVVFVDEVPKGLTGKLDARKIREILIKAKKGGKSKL
Sequence of Focal adhesion kinase 1 (Homo sapiens) (Q05397 whole entry, looked up): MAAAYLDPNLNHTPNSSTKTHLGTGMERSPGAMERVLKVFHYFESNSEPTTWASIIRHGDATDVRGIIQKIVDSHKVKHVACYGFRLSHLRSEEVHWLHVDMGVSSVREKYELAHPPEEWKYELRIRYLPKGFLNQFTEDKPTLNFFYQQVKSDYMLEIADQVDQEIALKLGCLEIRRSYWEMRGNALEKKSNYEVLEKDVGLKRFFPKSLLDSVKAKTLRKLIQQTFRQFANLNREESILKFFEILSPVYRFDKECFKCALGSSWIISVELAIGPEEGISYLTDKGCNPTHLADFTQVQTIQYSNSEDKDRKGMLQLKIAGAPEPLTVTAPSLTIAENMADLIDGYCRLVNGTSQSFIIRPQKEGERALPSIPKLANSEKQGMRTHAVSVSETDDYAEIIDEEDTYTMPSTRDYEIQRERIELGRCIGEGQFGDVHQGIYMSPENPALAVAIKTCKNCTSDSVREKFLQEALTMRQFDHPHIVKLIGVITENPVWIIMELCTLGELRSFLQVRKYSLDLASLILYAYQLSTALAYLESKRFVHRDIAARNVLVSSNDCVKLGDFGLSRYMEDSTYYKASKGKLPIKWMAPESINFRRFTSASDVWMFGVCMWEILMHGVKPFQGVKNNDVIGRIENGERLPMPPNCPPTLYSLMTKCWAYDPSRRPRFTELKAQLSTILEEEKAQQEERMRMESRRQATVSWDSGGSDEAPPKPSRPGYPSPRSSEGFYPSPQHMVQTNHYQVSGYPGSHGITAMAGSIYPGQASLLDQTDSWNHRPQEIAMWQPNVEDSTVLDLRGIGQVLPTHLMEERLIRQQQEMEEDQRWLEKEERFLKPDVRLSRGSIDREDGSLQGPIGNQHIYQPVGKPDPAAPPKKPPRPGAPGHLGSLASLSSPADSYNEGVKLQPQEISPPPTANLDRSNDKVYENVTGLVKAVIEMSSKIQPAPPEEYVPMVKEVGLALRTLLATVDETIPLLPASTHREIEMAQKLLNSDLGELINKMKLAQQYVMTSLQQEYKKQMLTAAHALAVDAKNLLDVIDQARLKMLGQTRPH
Sequence of Follistatin (Homo sapiens) (P19883 whole entry, looked up): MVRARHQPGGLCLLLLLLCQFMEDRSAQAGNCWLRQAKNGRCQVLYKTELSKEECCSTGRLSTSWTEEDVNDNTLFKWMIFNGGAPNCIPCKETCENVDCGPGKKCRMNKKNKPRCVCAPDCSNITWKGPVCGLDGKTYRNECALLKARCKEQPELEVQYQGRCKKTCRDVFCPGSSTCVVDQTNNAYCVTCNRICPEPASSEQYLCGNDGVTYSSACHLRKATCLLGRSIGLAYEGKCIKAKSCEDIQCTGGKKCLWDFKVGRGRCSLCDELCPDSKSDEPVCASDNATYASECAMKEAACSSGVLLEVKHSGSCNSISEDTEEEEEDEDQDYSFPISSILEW
Sequence of Streptavidin (Streptomyces avidinii) (P22629 whole entry, looked up): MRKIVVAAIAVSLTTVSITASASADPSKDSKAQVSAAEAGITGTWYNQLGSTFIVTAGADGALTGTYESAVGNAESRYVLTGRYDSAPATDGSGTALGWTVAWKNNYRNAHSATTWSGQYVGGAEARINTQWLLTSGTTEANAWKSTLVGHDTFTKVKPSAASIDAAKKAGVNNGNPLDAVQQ
Sequence of Fibroblast growth factor 2 (Homo sapiens) (P09038 whole entry, looked up): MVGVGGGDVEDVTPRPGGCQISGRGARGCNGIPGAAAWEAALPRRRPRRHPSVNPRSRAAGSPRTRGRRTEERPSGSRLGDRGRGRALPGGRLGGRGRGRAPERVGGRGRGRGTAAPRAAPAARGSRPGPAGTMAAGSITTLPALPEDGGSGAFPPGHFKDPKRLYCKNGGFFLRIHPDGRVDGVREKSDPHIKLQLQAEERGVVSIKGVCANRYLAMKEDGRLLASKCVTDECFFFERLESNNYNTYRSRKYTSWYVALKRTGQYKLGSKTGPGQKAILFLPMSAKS
Sequence of Torsin-1A (Homo sapiens) (O14656 whole entry, looked up): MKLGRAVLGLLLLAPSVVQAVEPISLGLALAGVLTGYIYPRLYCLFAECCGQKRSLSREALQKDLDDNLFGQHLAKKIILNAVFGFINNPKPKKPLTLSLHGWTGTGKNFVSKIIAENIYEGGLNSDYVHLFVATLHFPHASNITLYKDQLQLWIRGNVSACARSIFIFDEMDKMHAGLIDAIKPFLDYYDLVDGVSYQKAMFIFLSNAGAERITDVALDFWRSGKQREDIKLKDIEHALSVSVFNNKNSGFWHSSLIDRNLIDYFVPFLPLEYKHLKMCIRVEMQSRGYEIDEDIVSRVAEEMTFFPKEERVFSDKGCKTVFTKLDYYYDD

Compound | composite z-score [1] | composite z-score [2] | composite z-score [3] | composite z-score [4] | composite z-score [5] | composite z-score [6] | z-score [7] | composite z-score (Lefty1) | composite z-score [8] | z-score [9] | composite z-score [10] | z-score [11] | z-score [12] | z-score [13] | z-score [14] | composite z-score [15] | composite z-score [16] | composite z-score (Torsin-1A (Homo sapiens) [17]) | composite z-score (Torsin-1A (Homo sapiens) [18]) | composite z-score [19]
CC(C)(C)OC(=O)CC[C@]1(C(=O)NCC(O)CO)COC(c2ccc(OCCCO)cc2)=N1 (stereo not given in full) | 1.97 | 1.22 | 0.472 | 0.936 | -0.255 | -0.473 | -0.328 | -0.35 | 0.879 | 0.438 (inactive) | -0.05 | -0.0229 (inactive) | -0.904 (inactive) | -0.412 (inactive) | -0.0431 (inactive) | 0.873 | -0.003 | 0.746 | 2.65 | -1.31
[N-]=[N+]=Nc1ccccc1C[C@]1(C(=O)NCC(O)CO)N=C(c2ccc(OCCCO)cc2)O[C@H]1c1ccccc1N=[N+]=[N-] (stereo not given in full) | 1.58 | -0.212 | 0.0567 | 0.578 | -0.332 | -0.83 | 0.0494 | -0.435 | 0.543 | -3.26 (inactive) | 0.246 | -3.86 (inactive) | -0.0958 (inactive) | 1.05 (inactive) | -1.49 (inactive) | 0.0136 | 0.192 | -0.0376 | 0.585 | -0.524
O=C1c2ccccc2[C@@]2(Cc3ccccc3N(CCN3CCOCC3)C2=O)[C@H](c2ccc(CO)cc2)N1Cc1ccccc1 | -0.784 | -0.689 | 0.352 | -0.523 | 0.0312 | -0.253 | 0.202 | -0.0729 | -0.304 | 1.01 (inactive) | -0.465 | -1.24 (inactive) | -1.33 (inactive) | 0.208 (inactive) | -0.297 (inactive) | -0.383 | -0.231 | 0.437 | 0.456 | -0.613
CC(C)C[C@H]1NC(=O)[C@@]23C(=O)N[C@@H](Cc4ccccc4)C2[C@H](C)[C@@]2(C)O[C@H]2C3/C=C/C/C=C\CNC(=O)[C@H](Cc2ccccc2)NC1=O (stereo not given in full) | 0.218 | 0.45 | -0.291 | 0.183 | 1.01 | 0.717 | 0.156 | 1.24 | -0.204 | -3.01 (inactive) | 0.234 | -0.73 (inactive) | -0.137 (inactive) | -0.416 (inactive) | -0.862 (inactive) | -0.279 | -0.0189 | 0.839 | 0.716 | 2.06
CN1C(=O)C2C=CC(C(O)c3ccccc3)N(Nc3ccccc3)C2C1=O (stereo not given) | 0.75 | 0.717 | 0.61 | -0.022 | -1.07 | -1.39 | -0.419 | -0.279 | 0.537 | -0.315 (inactive) | -0.244 | 0.658 (inactive) | -0.231 (inactive) | 0.626 (inactive) | -0.206 (inactive) | -0.0782 | -0.0195 | -1.5 | 0.254 | -1.58
Cc1ccc(S[C@]2(C(=O)NCC(C)C)CC(=O)N(Cc3cc(C(F)(F)F)cc(C(F)(F)F)c3)[C@@H]2c2ccc(CO)cc2I)cc1 | -0.316 | -1.08 | -0.55 | -0.819 | -1.59 | -1.1 | -0.553 | -2.21 | -0.192 | 0.328 (inactive) | -0.0088 | -1.19 (inactive) | -0.486 (inactive) | 0.441 (inactive) | 0.845 (inactive) | -0.634 | 0.0173 | -1.72 | -0.913 | -1.05
C[N+](C)(C)CCCCNC(=O)[C@H]1C[C@H]2C(=O)N[C@@H](Cc3ccccc3)C(=O)N2[C@H]1c1ccc(O)cc1 | 1.94 | -0.304 | -0.452 | 0.451 | 1.34 | 0.971 | 0.079 | 0.985 | 0.496 | -1.27 (inactive) | 0.134 | 0.0641 (inactive) | 0.0228 (inactive) | 0.143 (inactive) | 0.465 (inactive) | -0.455 | 0.106 | 0.81 | 0.513 | 2.04
O=C(C1N=C(c2ccc(OCCCO)cc2)N(c2ccccc2)O1)N1CCOCC1 (stereo not given) | 0.548 | 1.2 | 0.497 | 0.966 | 1.22 | 0.667 | 0.211 | 0.842 | 0.388 | -12 (active) | 0.427 | -3.19 (inactive) | -0.59 (inactive) | 0.185 (inactive) | -0.472 (inactive) | 0.637 | 0.0947 | 0.652 | 0.219 | 0.476
O=C1c2ccccc2[C@@]2(Cc3ccccc3N(CC(F)(F)F)C2=O)[C@H](c2ccc(CO)cc2)N1Cc1ccccc1Cl | 0.181 | -0.265 | -0.121 | -0.134 | 1.12 | 0.652 | -0.000595 | 0.667 | -0.518 | -0.496 (inactive) | 0.125 | 0.289 (inactive) | -0.165 (inactive) | -0.141 (inactive) | -1.11 (inactive) | 0.0272 | -0.0256 | 0.0329 | 0.293 | 1.42
